Source: the supplement of paper PMC3334620
Over roughly 33,000 sequences, “E-score (-0.5 to 0.5)” has its median near -0.041; the highest 2% begin near 0.37. This excerpt belongs to a sample that is enriched for the highest values.

The sequences below were run against T1, Ecm22 (UniProt Q05958) (assay: PBM E-score (8-mer binding enrichment) (E-score (-0.5 to 0.5)); higher = stronger / more preferred TF binding). Conditions: protein concentration: 200 nM; construct: GST-full length.
T1 sequence: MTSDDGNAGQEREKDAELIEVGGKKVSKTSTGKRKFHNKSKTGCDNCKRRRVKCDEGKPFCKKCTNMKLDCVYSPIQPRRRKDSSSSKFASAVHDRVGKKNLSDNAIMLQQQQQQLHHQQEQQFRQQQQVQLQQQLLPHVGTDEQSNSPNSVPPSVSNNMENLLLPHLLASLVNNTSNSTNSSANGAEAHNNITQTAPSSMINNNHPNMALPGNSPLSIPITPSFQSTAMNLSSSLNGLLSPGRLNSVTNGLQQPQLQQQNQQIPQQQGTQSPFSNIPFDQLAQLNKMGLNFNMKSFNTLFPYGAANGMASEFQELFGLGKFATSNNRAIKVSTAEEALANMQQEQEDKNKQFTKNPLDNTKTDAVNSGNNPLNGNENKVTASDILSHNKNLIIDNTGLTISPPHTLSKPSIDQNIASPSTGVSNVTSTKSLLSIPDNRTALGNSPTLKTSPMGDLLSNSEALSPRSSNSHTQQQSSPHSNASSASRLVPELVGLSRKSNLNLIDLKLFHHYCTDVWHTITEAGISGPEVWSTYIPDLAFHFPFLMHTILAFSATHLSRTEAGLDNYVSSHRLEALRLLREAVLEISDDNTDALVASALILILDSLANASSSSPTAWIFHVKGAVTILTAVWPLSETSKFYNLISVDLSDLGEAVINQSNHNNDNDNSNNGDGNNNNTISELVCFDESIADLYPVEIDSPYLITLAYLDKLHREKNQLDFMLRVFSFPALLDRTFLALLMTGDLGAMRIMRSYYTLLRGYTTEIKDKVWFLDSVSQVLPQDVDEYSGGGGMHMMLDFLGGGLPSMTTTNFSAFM
Description: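 Universal 'all 10-mer' protein binding microarrays (Agilent AMADID 015681) probed with GST-tagged S. cerevisiae TFs (full-length or DBD) made by in vitro transcription/translation (PURExpress), about 100-200 nM. Bound TF was detected with fluorescent anti-GST. Each ungapped 8-mer (which stands for itself and its reverse complement) is scored by the PBM enrichment score (E-score), a modified Wilcoxon-Mann-Whitney statistic from -0.5 to +0.5, computed with the Universal PBM Analysis Suite. Scale: above 0.35 generally sequence-specific binding.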

Row | Sequence | PBM E-score
1 | CTGAACGC | 0.023
2 | CACGATCA | -0.00633
3 | AGCCTAAC | -0.0712
4 | CTGTGCCA | -0.185
5 | AAATCGTA | 0.393
6 | GCCACTCA | -0.196
7 | CAAGGACA | -0.247
8 | TAATCATA | -0.0103
9 | TAAACGAA | 0.488
10 | ACCGAAGT | 0.207
11 | CTCAGCTC | -0.0614
12 | CCTCGTCC | -0.238
13 | ACGGAGCC | -0.084
14 | GGAACGCC | 0.051
15 | AAGAACGT | 0.101
16 | ATATCAAC | -0.103
17 | ATACGGGG | 0.386
18 | ATAGTACC | 0.00552
19 | AGGACCAT | 0.00977
20 | GTCGTAAA | 0.473
21 | CGGCACTA | -0.0606
22 | AGTTTAAC | 0.09
23 | ACGAGGAC | 0.42
24 | ACCTTCGC | 0.143
25 | GGTCGTTA | 0.339

Row | Sequence | PBM E-score
26 | GAACGAGA | 0.464
27 | ACGTACGA | 0.441
28 | ATCCAAGC | -0.231
29 | AGTACAAG | 0.0646
30 | AACGGCGT | 0.242
31 | ACCTACCG | -6e-05
32 | ACTACGAT | 0.182
33 | AGAAATAA | -0.0747
34 | GTGTACGA | 0.481
35 | ACGGTTGA | 0.0702
36 | ATTATACG | 0.476
37 | AGTTCCGC | 0.09
38 | GCCGTTCC | 0.444
39 | AAAGCTCT | -0.258
40 | CGTATAAA | 0.477
41 | ACGGGAGC | 0.225
42 | AAACGGAC | 0.307
43 | AGGGTACG | 0.411
44 | CCCCGTAG | 0.0215
45 | CGACGAGC | 0.162
46 | CACGACGA | 0.108
47 | GAACGAGC | 0.483
48 | ACACTGCG | 0.0708
49 | CAACGAAA | 0.278
50 | ACCCGTAG | -0.142

Row | Sequence | PBM E-score
51 | GCGGCTAA | -0.034
52 | GCTAGCCC | -0.379
53 | CGTACCGC | 0.47
54 | CACCGTAG | 0.0943
55 | ACGGGAGA | 0.0694
56 | AGCGTATC | 0.0945
57 | CCATCTCG | 0.105
58 | GGTACGTA | 0.319
59 | AACATCAA | 0.0313
60 | GAAAAAGC | -0.00535
61 | GCCGTACA | 0.371
62 | GACGTAAA | 0.154
63 | CCGTACTA | 0.341
64 | AACGACCT | 0.385
65 | AACTGGGC | -0.0689
66 | GCACGAAA | 0.103
67 | CATACGAG | 0.481
68 | CGCGTATA | 0.403
69 | AGACGACA | 0.0702
70 | ACCGATAA | 0.116
71 | AGACGATC | -0.0754
72 | ATTGAGGA | -0.0867
73 | GCTGCATA | -0.114
74 | ACTCGTAT | 0.479
75 | CCAAGACA | -0.257

Row | Sequence | PBM E-score
76 | CGTTAAAC | 0.392
77 | CTAACGAA | 0.219
78 | GAGAACCA | -0.098
79 | CGTACGAA | 0.448
80 | GCGTACCA | 0.273
81 | GAGTCGCA | 0.133
82 | AAGCGTGT | -0.18
83 | GACGCCCC | -0.0249
84 | CCTACGAG | 0.339
85 | ATGATACA | -0.0736
86 | CGACGACG | 0.127
87 | AGGGTTAA | -0.0692
88 | ACCGAGAT | 0.178
89 | GGCGTATA | 0.359
90 | GGATACCA | -0.0853
91 | CCTCGTGC | 0.0902
92 | ATAAGCGA | 0.332
93 | ACCGGATC | -0.0309
94 | CCGTATCC | 0.337
95 | GACTCGAC | 0.0219
96 | GGCCACCA | -0.161
97 | GCTAACGA | 0.281
98 | AGTGTCCG | 0.0467
99 | AGTTACGC | 0.071
100 | TCCTACGA | 0.26

Row | Sequence | PBM E-score
101 | AGTATAAG | 0.109
102 | ATGGACAT | -0.107
103 | ATATACGC | 0.299
104 | CGTACAAC | 0.434
105 | ACACGACC | 0.186
106 | CAGCGAGA | 0.0257
107 | CAATCTAG | -0.0844
108 | ATGATACG | 0.377
109 | AAACGGTA | 0.287
110 | CGGTAAAA | 0.228
111 | AAGAGCTG | -0.264
112 | CCGAGCCG | 0.227
113 | CCCGTTGC | 0.111
114 | AGTCGCTC | 0.177
115 | CGTATGGA | 0.383
116 | ACCGTTTA | 0.432
117 | CACGTATC | 0.132
118 | ACTACTAG | -0.0821
119 | CGTATAGC | 0.477
120 | CAGGAACG | 0.463
121 | AGGAGAAA | -0.281
122 | CGGATACC | 0.0623
123 | GCGTACGC | 0.178
124 | ATACGGTG | 0.388
125 | CCTATACA | -0.00901

Row | Sequence | PBM E-score
126 | CCATACGC | 0.218
127 | GGAGCGAC | 0.339
128 | CGAAAATC | 0.162
129 | CCACGAAA | -0.0672
130 | CGCGTTAC | 0.159
131 | CTAAGCGA | 0.385
132 | CACATACG | 0.335
133 | ACTCCATA | -0.195
134 | CCGTTAAA | 0.278
135 | ATATACTG | 0.0789
136 | CGTTCAAG | 0.335
137 | ACGTCGTG | 0.117
138 | GCGTATCA | 0.114
139 | CACGTTAA | 0.00208
140 | AGTACCTA | -0.104
141 | ACCGTACC | 0.416
142 | CAAGCAAC | 0.00354
143 | AGTGCTGG | -0.152
144 | GGTCGTCA | 0.0226
145 | ATACGAGC | 0.49
146 | TGTGTAAA | -0.0334
147 | CCGCGCTA | 0.0135
148 | GAACGGGA | 0.327
149 | AAAGCAGG | -0.203
150 | CGACTGAG | 0.0682

Row | Sequence | PBM E-score
151 | AAGAACCT | -0.208
152 | ACGATCTA | 0.22
153 | CTCGCATA | 0.376
154 | ACTCACGG | 0.034
155 | TCCGAAGA | 0.0982
156 | AGCGGTGC | 0.0264
157 | GTACGGCA | 0.395
158 | TGCGCAAA | -0.077
159 | ACGACCAG | 0.319
160 | GTAACCGA | 0.332
161 | ACTCCGTG | -0.233
162 | CGGTACGC | 0.315
163 | CACGTTAC | -0.046
164 | CACCAGCA | -0.028
165 | GGTTGGAC | -0.241
166 | GGAAACAC | 0.0703
167 | AAGTATAC | 0.255
168 | TCGCTTAA | 0.394
169 | GTAACGAC | 0.289
170 | CCAGTTGC | -0.196
171 | GTACGGTA | 0.385
172 | GTAAAGCA | 0.0968
173 | CATACAAG | -0.122
174 | CCGAGTGA | 0.196
175 | ATCAGGTC | 0.113

Row | Sequence | PBM E-score
176 | AAGACGCG | -0.012
177 | AGACGATG | 0.00668
178 | CCAAGGCA | -0.0888
179 | ATTTACGA | 0.453
180 | AGACAGCA | -0.143
181 | AACGAATC | 0.387
182 | GGTGGAAC | 0.236
183 | ACGTAAGA | 0.105
184 | CAATGGGC | -0.209
185 | CGTTTAAG | 0.429
186 | CAAGCCGA | 0.0727
187 | GGACGTAC | 0.126
188 | CTCGTTTC | 0.453
189 | CTCGCTCC | 0.405
190 | CGCGTACA | 0.269
191 | TCATACAA | -0.115
192 | GACAGAGA | 0.0187
193 | AAGGAGGC | -0.319
194 | CTCGTTAC | 0.371
195 | ACACGACT | 0.117
196 | ACCACAAC | 0.0744
197 | GCACGGCA | -0.0485
198 | ATTCCGAC | -0.0388
199 | CAGGAACA | -0.0447
200 | CCTAAACA | -0.149

Row | Sequence | PBM E-score
201 | ACGTACAA | 0.298
202 | GCCTAGCA | -0.213
203 | CGTCGTTC | 0.479
204 | ATCCGTGC | -0.0378
205 | CCTTCCTC | -0.0948
206 | CACGGTAC | 0.113
207 | ATCTGCAC | -0.117
208 | AGTTACGA | 0.393
209 | GCATACGA | 0.446
210 | ATGAACGG | 0.262
211 | GTCCGTCA | -0.131
212 | CTGTACGC | 0.314
213 | CGATACGA | 0.454
214 | AGTTTACA | -0.0418
215 | TGCACAAA | -0.22
216 | AGTTCCCA | 0.0586
217 | TGGGTGAA | 0.0282
218 | ACGCCGTG | -0.146
219 | ATACGAGG | 0.488
220 | GAGAACGC | 0.117
221 | GATACGCC | 0.162
222 | GCGTAAGA | 0.074
